# Laboratory results published in ChEMBL document CHEMBL1201862, “PubChem BioAssay data set” (2004).
# In all, about 44,000 sequences went through this assay and about 2,900 (6.6%) were called active. Rule as the data show it: active = GI50 up to about 1.1 µM and inactive = higher. These entries were drawn from the full list. Potency and affinity values are given separately.
# System: NCI/ADR-RES
row,Substance,GI50 [µM]
1,"CISPLATIN, CHEMBL11359",4.93
2,"[Bis(aminomethyl)tetramethylenesilane]dichloropaltinum(II), CHEMBL2146205",5.22
3,"[Bis(aminomethyl)tetramethylenesilane]tetrachloropaltinum(IV), CHEMBL2146189",5.69
4,"[Bis(aminomethyl)pentamethylenesilane]tetrachloropaltinum(IV), CHEMBL2146204",1.91
5,"[Bis(aminomethyl)pentamethylenesilane]dichloropaltinum(II), CHEMBL2146202",14.3
6,"[Bis(aminomethyl)dimethylsilane]tetrachloroplatinum(IV), CHEMBL2146190",15
